Assay in all cases: DAPPL (digital affinity profiling via proximity ligation, sequencing); 10 mM Tris-HCl pH 7.5, 50 mM NaCl, 1 mM DTT, 4% glycerol, room temperature, 30 min; GST-TFs on glutathione beads, 16-mer random dsDNA library, 0.1% formaldehyde crosslink after washing; high values mean tight binding
Conditions in all cases: protein: recombinant; tags: N-terminal GST; dsDNA, one strand shown

One assay has as its target T1, FLI1 (Homo sapiens, UniProt Q01543 1-452).
T1 sequence: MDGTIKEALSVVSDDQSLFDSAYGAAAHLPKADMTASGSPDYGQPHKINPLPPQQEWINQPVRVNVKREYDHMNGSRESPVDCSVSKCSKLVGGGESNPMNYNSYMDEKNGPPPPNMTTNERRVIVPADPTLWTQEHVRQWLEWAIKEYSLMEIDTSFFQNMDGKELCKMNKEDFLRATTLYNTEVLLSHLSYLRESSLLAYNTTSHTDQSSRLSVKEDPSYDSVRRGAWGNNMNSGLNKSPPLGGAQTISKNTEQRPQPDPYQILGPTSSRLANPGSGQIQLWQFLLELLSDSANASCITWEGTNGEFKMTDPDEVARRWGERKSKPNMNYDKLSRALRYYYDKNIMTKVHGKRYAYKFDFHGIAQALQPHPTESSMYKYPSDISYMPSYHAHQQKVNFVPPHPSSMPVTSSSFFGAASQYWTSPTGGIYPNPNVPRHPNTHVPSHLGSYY
An outline of the steps: (§1)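 Pools of DNA-barcoded human transcription factors, expressed in yeast as GST fusions on glutathione beads and combined with a tag-only sample, were incubated with 200 nmole of a 16-mer random double-stranded DNA library. Incubation took 30 min at room temperature in Tris/NaCl/DTT/glycerol buffer and was followed by washing, 0.1% formaldehyde crosslinking, proximity ligation (BsaI/T4 ligase, 1 h, 37 °C), PCR amplification and sequencing on an Illumina NextSeq500. Binding signal is the ratio of a hexamer's read frequency for a factor to its frequency for the tag-only sample.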

The target of the next assay is T2, ELK1 (Homo sapiens, UniProt P19419 1-428).
T2 sequence: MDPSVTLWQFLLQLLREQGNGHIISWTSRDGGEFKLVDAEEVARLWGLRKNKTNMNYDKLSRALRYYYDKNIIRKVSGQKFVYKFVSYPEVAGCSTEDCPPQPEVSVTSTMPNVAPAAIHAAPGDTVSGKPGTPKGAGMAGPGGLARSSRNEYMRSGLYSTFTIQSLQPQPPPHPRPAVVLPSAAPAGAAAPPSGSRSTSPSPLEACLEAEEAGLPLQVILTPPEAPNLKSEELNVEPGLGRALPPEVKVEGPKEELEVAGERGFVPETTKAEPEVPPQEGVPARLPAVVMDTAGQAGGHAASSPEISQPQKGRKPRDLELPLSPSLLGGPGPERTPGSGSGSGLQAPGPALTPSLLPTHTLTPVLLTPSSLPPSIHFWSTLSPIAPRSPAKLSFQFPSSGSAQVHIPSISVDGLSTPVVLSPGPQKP
An outline of the steps:
as §1

The target in a further assay is T3, GABPA (Homo sapiens, UniProt Q06546 1-454).
T3 sequence: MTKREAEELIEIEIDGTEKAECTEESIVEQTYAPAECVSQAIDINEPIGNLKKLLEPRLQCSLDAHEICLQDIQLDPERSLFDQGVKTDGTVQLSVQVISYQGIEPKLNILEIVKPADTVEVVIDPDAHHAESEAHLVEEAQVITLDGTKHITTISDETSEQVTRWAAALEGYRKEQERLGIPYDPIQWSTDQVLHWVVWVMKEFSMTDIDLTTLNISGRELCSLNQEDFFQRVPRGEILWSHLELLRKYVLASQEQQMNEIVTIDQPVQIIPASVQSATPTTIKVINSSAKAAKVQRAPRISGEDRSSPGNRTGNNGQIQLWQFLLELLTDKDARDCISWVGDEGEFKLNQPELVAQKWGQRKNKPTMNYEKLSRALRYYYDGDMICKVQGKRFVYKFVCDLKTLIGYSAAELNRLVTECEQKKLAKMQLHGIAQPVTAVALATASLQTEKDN
An outline of the steps: as §1

A further assay addresses T4, ERG (Homo sapiens, UniProt P11308 1-479).
T4 sequence: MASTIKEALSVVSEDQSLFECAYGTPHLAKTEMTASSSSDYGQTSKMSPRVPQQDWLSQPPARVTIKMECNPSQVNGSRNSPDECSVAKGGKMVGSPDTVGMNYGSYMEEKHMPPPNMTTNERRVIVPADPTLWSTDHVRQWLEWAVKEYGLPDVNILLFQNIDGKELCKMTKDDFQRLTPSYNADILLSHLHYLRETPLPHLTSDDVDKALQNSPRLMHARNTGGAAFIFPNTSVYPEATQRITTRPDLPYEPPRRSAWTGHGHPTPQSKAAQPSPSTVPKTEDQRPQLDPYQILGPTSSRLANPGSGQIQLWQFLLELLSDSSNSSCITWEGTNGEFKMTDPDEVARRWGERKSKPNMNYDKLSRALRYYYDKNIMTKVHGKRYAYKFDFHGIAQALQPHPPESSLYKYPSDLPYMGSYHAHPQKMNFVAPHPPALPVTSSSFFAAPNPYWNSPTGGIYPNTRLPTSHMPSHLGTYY
An outline of the steps:
as §1

For a further assay, the target named is ELF1 (Homo sapiens, UniProt P32519 1-619). The method in brief: as §1
Sequence of ELF1 (P32519 whole entry): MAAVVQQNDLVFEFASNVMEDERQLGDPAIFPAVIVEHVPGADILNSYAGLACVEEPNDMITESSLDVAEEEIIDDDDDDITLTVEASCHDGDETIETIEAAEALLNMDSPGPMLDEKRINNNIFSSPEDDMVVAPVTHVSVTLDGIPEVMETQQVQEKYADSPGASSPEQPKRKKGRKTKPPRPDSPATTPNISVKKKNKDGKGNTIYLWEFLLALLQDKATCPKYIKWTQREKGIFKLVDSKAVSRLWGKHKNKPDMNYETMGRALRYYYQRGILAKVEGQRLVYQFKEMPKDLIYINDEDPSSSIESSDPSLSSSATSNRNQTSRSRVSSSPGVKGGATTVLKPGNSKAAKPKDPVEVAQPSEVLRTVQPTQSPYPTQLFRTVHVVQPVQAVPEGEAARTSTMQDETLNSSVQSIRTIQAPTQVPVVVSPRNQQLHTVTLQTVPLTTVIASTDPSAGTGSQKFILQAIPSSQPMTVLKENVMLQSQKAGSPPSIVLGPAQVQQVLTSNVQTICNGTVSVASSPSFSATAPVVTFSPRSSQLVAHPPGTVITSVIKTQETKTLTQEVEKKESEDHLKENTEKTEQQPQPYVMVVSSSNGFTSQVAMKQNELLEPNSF
A further assay concerns the target T5, EHF (Homo sapiens, UniProt Q9NZC4 1-300).
T5 sequence: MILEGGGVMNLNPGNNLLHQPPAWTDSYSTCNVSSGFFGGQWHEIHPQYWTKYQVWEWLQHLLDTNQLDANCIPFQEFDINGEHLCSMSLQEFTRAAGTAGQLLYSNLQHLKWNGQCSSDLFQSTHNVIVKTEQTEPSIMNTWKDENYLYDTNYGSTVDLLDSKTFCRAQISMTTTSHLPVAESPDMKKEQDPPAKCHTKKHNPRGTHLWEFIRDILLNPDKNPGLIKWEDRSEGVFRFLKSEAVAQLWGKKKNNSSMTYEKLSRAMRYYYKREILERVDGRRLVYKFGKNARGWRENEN
An outline of the steps:
as §1

The target in the next assay is SPI1 (Homo sapiens, UniProt P17947 1-270). The method in brief:
as §1

The next assay deals with SPIB (Homo sapiens, UniProt Q01892 1-262). The method in brief: as §1
Sequence of SPIB (Q01892 whole entry): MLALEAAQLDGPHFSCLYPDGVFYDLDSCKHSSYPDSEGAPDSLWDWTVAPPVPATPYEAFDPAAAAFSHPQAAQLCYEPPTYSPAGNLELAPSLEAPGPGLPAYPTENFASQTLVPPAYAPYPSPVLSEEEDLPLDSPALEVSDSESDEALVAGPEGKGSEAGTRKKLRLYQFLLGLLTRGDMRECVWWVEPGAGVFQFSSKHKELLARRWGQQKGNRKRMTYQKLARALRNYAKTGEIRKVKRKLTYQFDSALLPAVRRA
Another assay addresses T6, ELK3 (Homo sapiens, UniProt P41970 1-407).
T6 sequence: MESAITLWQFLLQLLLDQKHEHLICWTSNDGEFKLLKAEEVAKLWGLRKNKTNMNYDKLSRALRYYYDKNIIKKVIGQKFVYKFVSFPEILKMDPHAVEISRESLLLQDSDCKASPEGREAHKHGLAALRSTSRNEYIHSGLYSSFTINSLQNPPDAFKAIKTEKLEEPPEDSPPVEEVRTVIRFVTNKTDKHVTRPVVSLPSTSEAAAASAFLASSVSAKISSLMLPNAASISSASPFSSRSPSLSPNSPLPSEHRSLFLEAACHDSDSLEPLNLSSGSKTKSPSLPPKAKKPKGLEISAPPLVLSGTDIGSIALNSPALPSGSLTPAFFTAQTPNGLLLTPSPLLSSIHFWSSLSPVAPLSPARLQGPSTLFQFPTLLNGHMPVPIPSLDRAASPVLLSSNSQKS
An outline of the steps: as §1

With ATGCTT, the binding signal with FLI1 is 1.35 fold enrichment (6-mer frequency, TF over GST control); with ELK1, 1.42 fold enrichment (6-mer frequency, TF over GST control); with GABPA it was 1.26 fold enrichment (6-mer frequency, TF over GST control); in the assay with ERG, 1.32 fold enrichment (6-mer frequency, TF over GST control); with ELF1, 1.27 fold enrichment (6-mer frequency, TF over GST control); with EHF, 1.29 fold enrichment (6-mer frequency, TF over GST control). Besides, the binding signal is 1.24 fold enrichment (6-mer frequency, TF over GST control) with SPI1; 1.4 fold enrichment (6-mer frequency, TF over GST control) in the assay with SPIB; 1.36 fold enrichment (6-mer frequency, TF over GST control) in the assay with ELK3.

Regarding AACTCT, the binding signal with FLI1 was 1.32 fold enrichment (6-mer frequency, TF over GST control); with ELK1, 1.37 fold enrichment (6-mer frequency, TF over GST control); with GABPA, 1.31 fold enrichment (6-mer frequency, TF over GST control); with ERG, 1.33 fold enrichment (6-mer frequency, TF over GST control); with ELF1, 1.5 fold enrichment (6-mer frequency, TF over GST control); with EHF, 1.33 fold enrichment (6-mer frequency, TF over GST control). Also, the binding signal with SPI1 was 1.28 fold enrichment (6-mer frequency, TF over GST control); with SPIB it was 1.28 fold enrichment (6-mer frequency, TF over GST control); with ELK3, 1.26 fold enrichment (6-mer frequency, TF over GST control).

As to GTTCTC, the binding signal with FLI1 was 1.36 fold enrichment (6-mer frequency, TF over GST control); with ELK1 it was 1.18 fold enrichment (6-mer frequency, TF over GST control); with GABPA it was 1.4 fold enrichment (6-mer frequency, TF over GST control); with ERG, 1.27 fold enrichment (6-mer frequency, TF over GST control); with ELF1 it was 1.28 fold enrichment (6-mer frequency, TF over GST control); with EHF, 1.22 fold enrichment (6-mer frequency, TF over GST control). Further, the binding signal in the assay with SPI1 is 1.33 fold enrichment (6-mer frequency, TF over GST control); with SPIB it was 1.35 fold enrichment (6-mer frequency, TF over GST control); in the assay with ELK3, 1.19 fold enrichment (6-mer frequency, TF over GST control).

Take CAAAAC: the binding signal with FLI1 was 1.19 fold enrichment (6-mer frequency, TF over GST control); with ELK1 it was 1.27 fold enrichment (6-mer frequency, TF over GST control); with GABPA it was 1.3 fold enrichment (6-mer frequency, TF over GST control); with ERG, 1.23 fold enrichment (6-mer frequency, TF over GST control); with ELF1, 1.28 fold enrichment (6-mer frequency, TF over GST control); with EHF it was 1.26 fold enrichment (6-mer frequency, TF over GST control). Also, the binding signal was 1.38 fold enrichment (6-mer frequency, TF over GST control) with SPI1; 1.23 fold enrichment (6-mer frequency, TF over GST control) with SPIB; 1.21 fold enrichment (6-mer frequency, TF over GST control) in the assay with ELK3.

For GCGATG, the binding signal with FLI1 was 1.2 fold enrichment (6-mer frequency, TF over GST control); with ELK1, 1.48 fold enrichment (6-mer frequency, TF over GST control); with GABPA it was 1.37 fold enrichment (6-mer frequency, TF over GST control); with ERG, 1.23 fold enrichment (6-mer frequency, TF over GST control); with ELF1, 1.31 fold enrichment (6-mer frequency, TF over GST control); in the assay with EHF, 1.25 fold enrichment (6-mer frequency, TF over GST control). The binding signal with SPI1 is 1.34 fold enrichment (6-mer frequency, TF over GST control); with SPIB, 1.29 fold enrichment (6-mer frequency, TF over GST control); with ELK3, 1.31 fold enrichment (6-mer frequency, TF over GST control).

On to ACTGCT, for which the binding signal in the assay with FLI1 was 1.44 fold enrichment (6-mer frequency, TF over GST control); with ELK1, 1.45 fold enrichment (6-mer frequency, TF over GST control); with GABPA, 1.29 fold enrichment (6-mer frequency, TF over GST control); with ERG it was 1.29 fold enrichment (6-mer frequency, TF over GST control); with ELF1 it was 1.35 fold enrichment (6-mer frequency, TF over GST control); in the assay with EHF, 1.41 fold enrichment (6-mer frequency, TF over GST control). Besides, the binding signal with SPI1 is 1.46 fold enrichment (6-mer frequency, TF over GST control); in the assay with SPIB it was 1.36 fold enrichment (6-mer frequency, TF over GST control); in the assay with ELK3 it was 1.26 fold enrichment (6-mer frequency, TF over GST control).

Turning to TTCGTT, the binding signal with FLI1 is 1.33 fold enrichment (6-mer frequency, TF over GST control); in the assay with ELK1, 1.4 fold enrichment (6-mer frequency, TF over GST control); with GABPA, 1.33 fold enrichment (6-mer frequency, TF over GST control); in the assay with ERG it was 1.25 fold enrichment (6-mer frequency, TF over GST control); with ELF1 it was 1.32 fold enrichment (6-mer frequency, TF over GST control); in the assay with EHF it was 1.36 fold enrichment (6-mer frequency, TF over GST control). Besides, the binding signal with SPI1 is 1.29 fold enrichment (6-mer frequency, TF over GST control); with SPIB it was 1.33 fold enrichment (6-mer frequency, TF over GST control); in the assay with ELK3, 1.24 fold enrichment (6-mer frequency, TF over GST control).

For TTGTGG, the binding signal in the assay with FLI1 is 1.52 fold enrichment (6-mer frequency, TF over GST control); with ELK1, 1.36 fold enrichment (6-mer frequency, TF over GST control); in the assay with GABPA, 1.41 fold enrichment (6-mer frequency, TF over GST control); in the assay with ERG, 1.26 fold enrichment (6-mer frequency, TF over GST control); with ELF1 it was 1.34 fold enrichment (6-mer frequency, TF over GST control); with EHF it was 1.3 fold enrichment (6-mer frequency, TF over GST control). The binding signal with SPI1 is 1.46 fold enrichment (6-mer frequency, TF over GST control); with SPIB, 1.29 fold enrichment (6-mer frequency, TF over GST control); with ELK3, 1.43 fold enrichment (6-mer frequency, TF over GST control).

(Values after PMC7862700, “An all-to-all approach to the identification of sequence-specific readers for epigenetic DNA modifications on cytosine”.)
